DT40 TDP1 no CPT = qHTS for Inhibitors of human tyrosyl-DNA phosphodiesterase 1 (TDP1): qHTS in cells in absence of CPT | Potency, µM (series often up to 46.2 µM), usual class: inhibitors | 420,000 tested, 15% active | AID 686978, 2013 | DT40 Tdp1-/- hTDP1 cells, no CPT, ATP luminescence, 48 h; further: nearly all actives have a fitted effect of over 55% in size
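A cellular qHTS used chicken DT40 cells lacking endogenous Tdp1 but carrying stably transfected human TDP1. Compounds were applied without camptothecin, and cell growth kinetics were judged by ATP-dependent luminescence after ≥48 hr.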
TDP1 cell CPT = DT40-hTDP1 cell growth loss with CPT; chicken DT40 Tdp1-/-;hTDP1 cells + 20 nM CPT, ATP luminescence, 48 h; Potency, µM (top dose mostly 46.2 µM), actives largely listed as inhibitors; 420,000 tested, 12% active; AID 686979; further: nearly all actives have a fitted effect of over 55% in size
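Chicken DT40 Tdp1-/- cells stably complemented with human TDP1 were seeded at 400 cells/well in medium containing 20 nM camptothecin, exposed to pin-transferred compounds, and grown at 37 °C for at least 48 hr. Viability was read as ATP luminescence.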
ClpP mod = qHTS Assay for Activators of ClpP; ATP-dependent Clp protease proteolytic subunit (Bacillus subtilis (strain 168)), P80244; purified B. subtilis ClpP, FRET peptide cleavage, 20 min; Potency, µM (doses to about 57.5 µM); 340,000 tested, 1.9% active; AID 651965, 2013; active means well fitted falling curve with a large enough effect; inconclusive means small, poorly fitted or top-dose-only effect; inactive means no such curve, though single readings can be large or run the other way; further: the source files actives as falling curves though it sought activators and does not explain the sign; nearly all actives have a fitted effect of over 65% in size
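Purified B. subtilis ClpP, 10 microg/mL final in Tris/HCl pH8 with KCl, BSA, glycerol and Tween-20, cleaved an Abz/nitrotyrosine-quenched decapeptide. Fluorescence (ex 320, em 430) was read at 0 and 20 min at room temperature. Delta was normalized to 5.8 microM ADEP and DMSO/no-enzyme controls.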
TDP1 inh = inhibitors of human tyrosyl-DNA phosphodiesterase TDP1; Potency, µM (series often up to 130 µM), most hits filed as inhibitors; Q9NUW8; 350,000 tested, 0.28% active; AID 485290; recombinant TDP1, AlphaScreen DNA substrate cleavage; further: nearly all actives have a fitted effect of over 40% in size
Target sequence (Q9NUW8 whole entry, looked up): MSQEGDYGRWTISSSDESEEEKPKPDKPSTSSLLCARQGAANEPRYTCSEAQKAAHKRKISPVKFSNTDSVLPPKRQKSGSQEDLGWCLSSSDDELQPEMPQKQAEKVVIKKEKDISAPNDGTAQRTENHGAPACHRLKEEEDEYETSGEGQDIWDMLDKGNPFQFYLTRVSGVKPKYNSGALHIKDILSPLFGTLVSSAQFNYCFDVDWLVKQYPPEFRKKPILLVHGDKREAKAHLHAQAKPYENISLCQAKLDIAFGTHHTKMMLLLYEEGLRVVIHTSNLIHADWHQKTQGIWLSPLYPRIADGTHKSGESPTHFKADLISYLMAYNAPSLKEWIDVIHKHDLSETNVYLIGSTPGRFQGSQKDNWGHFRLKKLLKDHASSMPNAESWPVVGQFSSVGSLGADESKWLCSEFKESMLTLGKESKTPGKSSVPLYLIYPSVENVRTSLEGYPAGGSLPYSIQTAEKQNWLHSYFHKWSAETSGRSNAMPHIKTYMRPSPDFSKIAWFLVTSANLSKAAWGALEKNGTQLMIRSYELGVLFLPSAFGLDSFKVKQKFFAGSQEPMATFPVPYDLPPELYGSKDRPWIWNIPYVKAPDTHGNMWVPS
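Compounds were preincubated with Tdp1 (1 nM final) for 15 min at room temperature before substrate (15 nM final) started a 5 min reaction; beads (10 ug/ml final) were then added for 10 min before AlphaScreen detection.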
Numbers stand for hits; n = inactive; u = inconclusive; x = not tested or not shown; [ ] = remark or other dose. Shown are actives, neighbours in structure and some others; about 17% of the full set was active somewhere. Unless noted, the call rests on the fitted dose curve; in most records, active means well fitted curve in the direction sought with a large enough effect; inconclusive means small, poorly fitted or top-dose-only effect, or another doubt; inactive means no such curve, though single readings can be large; an effect the other way counts as inactive or inconclusive.

SMILES | DT40 TDP1 no CPT | TDP1 cell CPT | ClpP mod | TDP1 inh
Cc1cc(OCC(=O)NNC(=O)c2ccncc2)ccc1C(C)C | n | n | 3.98µM | x
CC1=C(C(=O)N(C)C)CC(CC(=O)NC(c2ccccc2)c2ccccc2)C(=O)N1CCC1=CCCCC1 (stereo not given) | 21µM | u | n | x
CC(C)(C)OC(=O)NCCCC[C@H](NC(=O)c1nc[nH]c1C(=O)NCc1ccccc1)C(=O)OC(C)(C)C | u | u | n | n
Cc1ccc(/C=C2\SC(=S)N(CCC(=O)Nc3cccnc3)C2=O)cc1 | n | n | n | n
Nc1ccn([C@@H]2O[C@H](CNCC3=CCOc4ccc(O)cc43)[C@@H](O)[C@H]2O)c(=O)n1 | n | n | n | x
Cc1csc(=O)n1CCC(=O)OCC(=O)c1c(N)n(CC(C)C)c(=O)n(C)c1=O | 15µM | 18µM | n | n
COc1cccc(CNC(=O)c2c(O)nc3ccccn3c2=O)c1 | u | n | n | n
Nc1ccccc1NC(=O)c1ccccc1 | 18.4µM | 20.6µM | n | n
Cc1cc(Nc2cccc(C(F)(F)F)c2)nc2ccc(NC(=O)c3cccnc3)cc12 | 2.3µM | 4.1µM | n | n
COCCn1c(=O)[nH]c2cc(C(=O)NCC3CCCO3)ccc2c1=O (stereo not given) | n | n | 28µM | n
CCOC(=O)[C@]12CCC=C1N(Cc1cccc3ccccc13)C(=O)[C@H](CC(=O)N1CCSCC1)C2 | 18.4µM | u | n | x
CCC(C)OC(=O)c1[nH]c2c(c1C)C(=O)CC(c1ccc(N(C)C)cc1)C2 (stereo not given) | 14.6µM | 23.1µM | n | n
Cc1ccc(NC(=O)CN2C(=O)COc3ccc(S(=O)(=O)N4CCCCCC4)cc32)cc1C | 15µM | u | n | n
O=C1C(NS(=O)(=O)c2ccc(Br)cc2)=C(N2CCCCC2)C(=O)c2ccccc21 | 18.4µM | u | n | n
COc1ccccc1NC(=O)c1ccccc1-c1nc(-c2ccccc2OC)no1 | 6.3µM | 14µM | n | n
CC(=O)c1ccc(Oc2cc(C)nc(NCc3ccccc3)n2)cc1 | 20.6µM | 20.6µM | n | n
COc1cc(CNCCc2c[nH]c3ccccc23)ccc1OCc1ccc(F)cc1 | 18µM | 15µM | n | n
CCOC(=O)c1cc2c(C)n(-c3ccc(OCC)cc3)c(C)c2ccc1=O | 14.6µM | 25.9µM | n | n
O=C(Nc1nc2ccccc2s1)c1cc(-c2ccco2)nc2ccccc12 | 18µM | 18µM | 18µM | n
Cc1ccc(-c2nc(SC(C)C(=O)N3CCOCC3)n[nH]2)cc1 (stereo not given) | n | n | n | n
COc1ccccc1-c1noc2c1C(=O)N(C(=O)OC(C)(C)C)CC2 | n | n | n | x
O=C(Cc1ccc(OCc2ccccc2)cc1)NO | u | u | n | x
CC(C(=O)NCc1ccco1)n1ccc2cc(S(=O)(=O)N3CCCCC3)ccc21 (stereo not given) | n | u | n | n
CC(C)CN1CCC(=O)N([C@H](CO)Cc2ccccc2)CC1 | n | n | n | x
CNNC(=S)NC1CC2CC1C1C=CCC21 (stereo not given) | n | n | n | n
SMILES | DT40 TDP1 no CPT | TDP1 cell CPT | ClpP mod | TDP1 inh
CCOC(=O)c1nnn(-c2nonc2-n2cccc2)c1CCl | 6.51µM | 4.61µM | n | n
Cc1ccc(CNC(=O)c2ccc3c(c2)N(Cc2ccccc2Cl)C(=O)CS3)cc1 | u | u | n | n
O=C(Cn1nnc(-c2ccccc2NC(=O)c2ccccc2)n1)Nc1ccc2c(c1)OCCO2 | n | u | n | n
COCCN1C(=O)N(c2cccc(OC)c2)C(=O)C1CC(=O)Nc1ccccc1 (stereo not given) | n | n | n | n
CCN(CC(=O)NCc1ccc(Cl)cc1)C(=O)c1cc(S(=O)(=O)NCc2ccccc2)ccc1C | 21µM | u | n | n
O=C(Nc1cc(NC(=O)c2ccccc2Cl)ccc1Cl)c1ccccc1 | 20.6µM | u | n | n[12.3 µM]
CCOC(=O)C1=CCN(S(=O)(=O)c2ccccc2F)C1c1ccc(Cl)c(Cl)c1 (stereo not given) | u | u | n | x
CCOc1cc(S(=O)(=O)NCc2ccncc2)ccc1Cl | 0.58µM | 0.52µM | x | n
CCc1nc2c(OCc3ccc(C(=O)N(C)C)cc3)cccn2c1N(C)C(=O)c1ccc(C)cc1 | n | n | n | x
O=C(Cn1ncc2c([nH]c3ccccc32)c1=O)N1CCN(c2ccccn2)CC1 | n | u | u | n
C/C(=N\NC(=O)c1cccc(Br)c1)c1ccccn1 | 0.92µM | 0.731µM | n | n
Cc1ccc(S(=O)(=O)Nc2ccc3cn[nH]c3c2)cc1 | u | n | n | n
CCS(=O)(=O)N1CCc2cc(C(=O)N3CCN(c4ccccc4)CC3)ccc21 | 15µM | 16µM | n | n
CCCCCCOC(=O)c1ccccc1NC(=O)/C=C/C(=O)O | u | 16µM | n | n
CC1=CC(=O)C=C(C)C1=NOC(=O)c1cccc([N+](=O)[O-])c1 | u | 10.3µM | n | n
COc1ccc(-c2cnc(C(O)c3ccc(C(C)(C)C)cc3)[nH]2)cc1 (stereo not given) | u | u | n | x
COc1ccccc1CNC(=O)c1cc(S(=O)(=O)N2CCCC(C)C2)cn1C (stereo not given) | u | u | n | n

Screening results deposited in PubChem BioAssay by National Center for Advancing Translational Sciences (NCATS).
